Shown are actives, neighbours in structure and some others; about 2.3% of the full set was active somewhere.
Abeta rescue: A-beta toxicity reversal in yeast; actives 0.063% (n = 410,000); yeast expressing A-beta42, growth rescue, OD600, 48 h; response scale: 0% DMSO, 100% iron-clioquinol control; Potency, µM (series often up to 46.1 µM), usual class: activators; AID 1347071; note: nearly all actives have a fitted effect of over 55% in size
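Growth rescue measured by 600 nm absorbance after 48 h yeast culture at 30 C with compound. Values normalized between DMSO and an equimolar ferric chloride plus clioquinol control.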
aSyn yeast inh: inhibitors of alpha-synuclein toxicity in yeast. Yeast expressing alpha-synuclein, growth rescue, BacTiter-Glo, 24 h. Potency, µM (top dose mostly 46.1 µM), usual class: activators. actives 0.14% (n = 370,000). AID 652106; note: nearly all actives have a fitted effect of over 65% in size
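Galactose-induced alpha-syn yeast (OD600=0.02, raffinose-pregrown) + pinned cpd, 24 hr, 30 deg C; growth by BacTiter-Glo luminescence. Growth restoration scores as activation.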
pAkt inh: Akt phosphorylation inhibition; Neuro2A IGF-stimulated pAkt S473 HTRF, 20 min; active compounds read low; AID 651550; activity change, % for hits at 50 µM; actives 0.32% (n = 360,000); in the data active = activity change below about -80%; inconclusive = mostly about -51% to -80%
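Neuro2A cells (4,500/well, DMEM with 0.5% FBS) were treated with compound at a single 50 µM final concentration, stimulated with 6 nM IGF for 20 min at 37 °C, and lysed. Phospho-Akt Ser473 was read by HTRF as 665/615 ratio ×10^4.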
FUS suppressor: suppressors of FUS proteinopathy in yeast. S. cerevisiae FUS-expressing, growth rescue, OD600, 24 h. Potency, µM (doses to about 76.6 µM), hits mostly activators. actives 0.24% (n = 390,000). AID 1347120; note: nearly all actives have a fitted effect of over 55% in size
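Yeast FUS proteinopathy model; galactose-induced FUS (2%), starting OD 0.005. Cpds in dilution series, 24hr, 30C, 99% humidity. Abs 600 nm growth. Pos ctrl CP55940 (top 92uM final); neg ctrl DMSO.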
TDP43 rescue: TDP-43 toxicity inhibition in yeast; TDP-43 expressing yeast growth rescue, BacTiter-Glo, 24 h; Potency, µM (doses to about 46.1 µM), most hits filed as activators; actives 1.8% (n = 410,000); AID 652104; note: nearly all actives have a fitted effect of over 50% in size
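Yeast expressing TDP-43 (pregrown in raffinose, seeded at OD600=0.02 in galactose medium) exposed to compounds 24 hr at 30 deg C. Growth read by BacTiter-Glo luminescence; rescue of toxicity appears as increased signal.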
Large screens that a line does not name were inactive. Unless noted, calls come from the whole dose curve; as a rule, active = well fitted curve in the direction sought with a large enough effect; inconclusive = small, poorly fitted or top-dose-only effect, or another doubt; inactive = no such curve, though single readings can be large; an effect the other way counts as inactive or inconclusive.

ClCc1nc2ccccc2c2ccccc12	TDP43 rescue 14.1µM
CCCCC(=O)NNC(=S)NC(=O)c1ccc(C)cc1	aSyn yeast inh 3.5µM
Cc1cc(C)cc(N2C(=O)CSC23C(=O)N(Cc2c(F)cccc2Cl)c2ccccc23)c1 (configuration not stated)	TDP43 rescue inconclusive (no result: pAkt inh)
COc1cc(NC(=O)C2=CC(c3ccc(F)cc3)=NS(=O)(=O)N2C)cc(OC)c1OC	none (no result: aSyn yeast inh, pAkt inh)
CCSc1nnc2nc3[nH]c4c(C)cccc4c3nn12	none
Cc1cc(C)nc(N(C#N)Cc2ccc(Br)cc2)n1	TDP43 rescue 14µM
Cc1ccc(CN(C#N)c2nc(C)cc(C)n2)cc1	TDP43 rescue 35µM
C[C@@H]1CN([C@H](C)CO)C(=O)c2cc(/C=C/c3ccccc3)cnc2O[C@H]1CN(C)C(=O)NC1CCCCC1	none
CCOC(=O)C1CCCN(C(=O)c2cc(-c3ccccc3)cs2)CC1 (configuration not stated)	TDP43 rescue 18µM
Cc1cc(-c2csc(Nc3ccccn3)n2)ccc1F	Abeta rescue inconclusive, TDP43 rescue 4µM
COc1ccccc1CNS(=O)(=O)c1ccc(Br)s1	TDP43 rescue 12.6µM
C=CCn1c(C)c(C(C)=O)c(N2CCCC2)nc1=S	FUS suppressor inconclusive
CCCNC(=O)c1ccc(COc2ccc(C)cc2)o1	none
O=[N+]([O-])c1ccc(Oc2cccc(Br)c2)c2ccncc12	TDP43 rescue 15.8µM
CC1(C)Cc2c(C#N)c(N3CCOCC3)nc(-c3ccccc3)c2CO1	none
O=[N+]([O-])c1ccc(N/N=C2\CC3CC=CC23)c([N+](=O)[O-])c1 (configuration not stated)	TDP43 rescue 35µM
Cc1cnc(NC(=O)CSc2nc3ccccc3s2)s1	TDP43 rescue 14µM
Cc1ccc(NC(=O)Nc2cn(CC(C)C)c(=O)c3ccccc23)cc1N(C)C	none (no result: pAkt inh)
Cc1ccc(C)c(Cn2c3ccccc3c3cnn(CC(=O)NC4CCC(C)CC4)c(=O)c32)c1 (configuration not stated)	none (no result: aSyn yeast inh, pAkt inh)
Cc1ccc(N(CC(=O)N2CCN(c3ccc(Cl)cc3)CC2)S(=O)(=O)c2c(C)nn(C)c2C)cc1	none (no result: aSyn yeast inh, pAkt inh)
CSc1ncccc1C(=O)OCC(=O)NCCCc1ccccc1	TDP43 rescue 18µM
Cc1cccc(C)c1NC(=O)C(C1CC1)n1c(=O)c(-c2cc3ccccc3[nH]2)nc2ccccc21 (configuration not stated)	aSyn yeast inh inconclusive, FUS suppressor 5.6µM, TDP43 rescue inconclusive
Cc1ccc(C2N(C)c3ccccc3-c3nc4ccccc4n32)o1 (configuration not stated)	none
O=C1N=C(N2CCCCC2)S/C1=C\c1ccc(Br)cc1	none
O=C(CSc1c(Cl)cccc1Cl)N1CCC(c2nc3ccccc3s2)CC1	aSyn yeast inh inconclusive
CCOCCCNC(=O)NC(C)c1c(-n2cccc2)sc2c1CCN(CC)C2 (configuration not stated)	none (no result: aSyn yeast inh, pAkt inh)
CC1(C)CC(NC(=O)COc2ccc3ccccc3c2)CC(C)(C)N1	pAkt inh -115.1%
Cc1cccc(NC(=O)Cn2cnc3ccc(S(=O)(=O)N4CCC(C)CC4)cc3c2=O)n1	FUS suppressor 35µM
COc1ccc(-n2ccnc(NCCc3ccc(S(N)(=O)=O)cc3)c2=O)cc1Cl	none (no result: aSyn yeast inh, pAkt inh)
CCOC(=O)c1[nH]c2ccccc2c1NC(=O)c1cc(OC)cc(OC)c1	none (no result: aSyn yeast inh, pAkt inh)
COC(=O)[C@]12C[C@H](CC(=O)NCC3CCCCC3)C(=O)N(Cc3cccc4ccccc34)C1=C[C@H](C(C)(C)C)O[C@@H]2C	none (no result: Abeta rescue, aSyn yeast inh, pAkt inh, TDP43 rescue)
Cc1onc(-c2ccccc2)c1C(=O)OCC(=O)Nc1ccc(OC(F)(F)F)cc1	TDP43 rescue 16µM
CC1CCN(C(=O)c2cc3c(=O)n(C)c4ccccc4c3s2)CC1	none (no result: aSyn yeast inh, pAkt inh)
COC1=C(Nc2ccc(O)cc2)C(=O)c2ccccc2C1=O	TDP43 rescue inconclusive
O=C1CSC(c2ccccc2F)N1c1cc(Cl)ccc1O (configuration not stated)	none
CC(C)N(C(=O)[C@H]1C[C@H](CC(=O)NCc2ccco2)C(=O)N2CCc3c([nH]c4cc(-c5ccco5)ccc34)[C@]12C)C(C)C	aSyn yeast inh inconclusive, FUS suppressor inconclusive, TDP43 rescue 13µM
COc1ccc(-c2cc3ccc(O)cc3oc2=O)cc1	none (no result: Abeta rescue)
O=[N+]([O-])c1ccc(Oc2ccc(F)cc2)c2ccncc12	TDP43 rescue inconclusive
COc1cccc(C(O)c2nc(/C=C/c3ccccc3)cs2)c1 (configuration not stated)	aSyn yeast inh inconclusive, TDP43 rescue 22µM
CN(C)c1nc(-c2ccccc2)ncc1S(=O)(=O)c1ccccc1	TDP43 rescue 15.8µM
CCOC(=O)c1cc(-c2ccc(F)cc2)n(CCC(=O)NC2CCC(C)CC2)c1C (configuration not stated)	FUS suppressor inconclusive (no result: aSyn yeast inh, pAkt inh)
CCSc1nc2sc3c(c2c(=O)n1-c1ccc(C)cc1)CCCC3	none (no result: aSyn yeast inh, pAkt inh)
N#CC(c1ccc(Cl)nn1)c1ccc(Cl)cc1Cl (configuration not stated)	TDP43 rescue 13µM
CC(C)C(Cl)=NOC(=O)Nc1ccc(F)cc1	TDP43 rescue 13µM (no result: FUS suppressor)
Cn1c(=O)c2nc(Cl)c(-c3ccccc3)nc2n(C)c1=O	TDP43 rescue inconclusive (no result: FUS suppressor)
CCOC(=O)c1sc(NC(=O)c2c(OC)cccc2OC)nc1C	pAkt inh -119%
COc1ccc(S(=O)(=O)Oc2ccc3cccc(N)c3c2)cc1	Abeta rescue inconclusive, aSyn yeast inh inconclusive, TDP43 rescue 15.8µM
CCCNC(=O)C1=C(C)C(=O)OC12CCC(C)CC2 (configuration not stated)	none
O=C(NCc1ccccc1F)c1ccc2c(c1)OCCO2	Abeta rescue inconclusive, TDP43 rescue 14µM
COc1ccc(C(=O)Nc2nc3n(n2)C(c2ccc(F)cc2)C=C(c2ccc(Cl)cc2)N3)cc1 (configuration not stated)	FUS suppressor inconclusive (no result: aSyn yeast inh, pAkt inh)
Cc1ccc(C)c(NC(=O)CSc2cccc3cccnc23)c1	TDP43 rescue 5.6µM
COc1ccc(CCNC(=O)c2cc(Nc3cc(C)cc(C)c3)nc3ccccc23)cc1OC	FUS suppressor inconclusive (no result: aSyn yeast inh, pAkt inh)
COC(=O)[C@]12C[C@H](CC(=O)N3CCN(C(=O)c4ccco4)CC3)C(=O)N(CCc3ccc(OC)c(OC)c3)C1=C[C@H](C1CCCC1)O[C@@H]2C	none (no result: Abeta rescue, aSyn yeast inh, pAkt inh, TDP43 rescue)
Cc1nc(Cl)cc(CS(=O)(=O)c2ccc(Cl)cc2)n1	none
Cc1ccc(Nc2nc(-c3ccccc3)nc3ccccc23)cc1	TDP43 rescue 13µM (no result: pAkt inh)
